# D2 PAM-1: HTS Assay for Positive Allosteric Modulators of the Human D2 Dopamine Receptor: Primary Screen for Potentiators; 340,000 tested, 0.34% active; AID 485347, 2010; HEK293 T-REx D2, calcium flux, EC20 dopamine potentiation; potentiation, % at 10 µM; D(2) dopamine receptor (Homo sapiens), P14416;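 active = potentiation over 3 SD above the plate norm, cut at about 30% in these data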; also: 0% is about no effect
#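 Calcium flux readout, no-wash dye, 1 read/s. Inducible HEK293 Trex D2 line, overnight 30 C. Compound alone 180 s (agonist flags), then EC20 dopamine, another 180 s to score potentiation.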
# D2 antag: HTS Assay for Allosteric Antagonists of the Human D2 Dopamine Receptor: Primary Screen for Antagonists. HEK293 TREx D2 cells, calcium flux, dopamine EC80. inhibition, % at 10 µM. 340,000 tested, 2% active. AID 485344, 2010; in the data active = inhibition above about 30%; inactive = below that, where a call was filed; also: 0% is about no effect
#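 Overnight-induced (tetracycline, 30 C) HEK293 T-REx cells carrying force-coupled D2 receive a no-wash calcium dye, then compound, then EC80 dopamine at 180 s; signals are read kinetically throughout.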
# D2 ag-1: HTS Assay for Allosteric Agonists of the Human D2 Dopamine Receptor: Primary Screen for Agonists | D(2) dopamine receptor (Homo sapiens), P14416 | HEK293 T-REx D2 cells, calcium flux agonist mode | activation, % at 2 µM | 340,000 tested, 0.53% active;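 active = activation over 3 SD above normal in the single-dose calcium agonist read, cut at about 30% in these data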; also: 0% is about no effect
#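 In this primary screen, compounds producing a positive calcium signal within 180 s of addition to tetracycline-induced, force-coupled HEK293 Trex D2 cells are flagged; cells are dye-loaded with a no-wash calcium kit beforehand.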
# D2 PAM-2: Beta-Arrestin HTS for Positive Allosteric Modulators of the Human D2 Dopamine Receptor: Potentiators; potentiation, % (no concentration beside the values); 360,000 tested, 0.23% active; DiscoveRx D2 beta-arrestin cells, luminescence, 90 min; 100% = 57 uM dopamine signal; D(2) dopamine receptor (Homo sapiens), P14416; in the data active = potentiation above about 50%; inconclusive = mostly about 30% to 49%
#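 PathHunter D2 cells, attached overnight at 37 deg C, received compound in DMSO plus dopamine at EC20 (50 nM final) for 90 min at 37 deg C. Beta-arrestin recruitment was read as luminescence after 1 h with detection reagent at ambient temperature.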
# D2 ag-2: Beta-Arrestin HTS for Positive Allosteric Modulators of the Human D2 Dopamine Receptor: Agonists; activation, % (concentration not given with the values); D(2) dopamine receptor (Homo sapiens), P14416; AID 624465, 2012; DiscoveRx PathHunter D2 beta-arrestin, luminescence, 90 min; 100% = 57 uM dopamine signal; 360,000 tested, 0.084% active; in the data active = activation above about 40%; inconclusive = between about 15% and that limit
#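 Agonist mode: compounds alone added to overnight-plated D2 PathHunter cells for 90 min at 37 C, with 57 uM final dopamine (EC100) defining full response. Beta-arrestin recruitment detected by chemiluminescent reagent, read after 1 h at ambient temperature.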
# D3 arrestin ag: qHTS of D3 Dopamine Receptor Agonist: D3 Dopamine Receptor B-arrestin Agonist Confirmatory Assay; Potency, µM (series often up to 76.9 µM), without a hit: at the top dose activation, usual class: activators; 2,300 tested, 4% active; shares compounds with D2 ag-1; AID 720506, 2013; DiscoveRx D3 beta-arrestin cells, luminescence, 90 min;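 also: potency is read from the fitted curve at half-maximal effect; 100% = dopamine control response; nearly all actives have a fitted effect of over 70% in size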
# Target sequence (P35462 whole entry, looked up): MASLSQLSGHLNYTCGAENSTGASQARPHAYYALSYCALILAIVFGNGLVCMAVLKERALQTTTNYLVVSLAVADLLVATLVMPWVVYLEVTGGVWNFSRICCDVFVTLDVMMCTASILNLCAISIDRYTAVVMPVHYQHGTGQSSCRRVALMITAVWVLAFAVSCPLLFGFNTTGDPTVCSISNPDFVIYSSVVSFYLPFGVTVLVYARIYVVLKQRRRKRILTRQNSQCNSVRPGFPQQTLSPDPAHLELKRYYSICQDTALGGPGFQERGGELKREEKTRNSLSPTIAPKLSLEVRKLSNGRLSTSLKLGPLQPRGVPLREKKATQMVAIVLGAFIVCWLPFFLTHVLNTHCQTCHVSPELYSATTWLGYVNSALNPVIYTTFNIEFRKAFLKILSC
# D2 ag-3: qHTS of D3 Dopamine Receptor Agonist: D2 Dopamine Receptor B-arrestin Agonist Counterscreen; DiscoveRx PathHunter D2 beta-arrestin, luminescence, 90 min; response scale: percent relative to full dopamine signal; AID 720507, 2013; 2,300 tested, 5.9% active; Potency, µM (doses to about 76.9 µM), for inactives: top-dose activation, actives largely listed as activators; shares compounds with D2 ag-1; also: potency is read from the fitted curve at half-maximal effect; % of control where 0% means no effect; nearly all actives have a fitted effect of over 70% in size
# * = called active by the depositor; ? = inconclusive; . = no result given. Rows were chosen to be rich in hits. Some 2.4% of all compounds tested hit in one or more screens of this group. Unless noted, calls follow the shape of the dose curve; as a rule, active = well fitted activation curve with a large enough effect; inconclusive = small, poorly fitted or top-dose-only effect; inactive = flat fitted curve, though single readings scatter.
SMILES,D2 PAM-1,D2 antag,D2 ag-1,D2 PAM-2,D2 ag-2,D3 arrestin ag,D2 ag-3
COc1ccc2cc(C#N)c(SCC(=O)N3CC(=O)Nc4ccccc43)nc2c1,-7,.,.,-8,-4,.,.
COCCNC(=O)c1ccc(-n2c(-c3ccccc3)cc3c2CCCCC3)cc1,9,.,0,.,.,.,.
O=C(CCC1N=C2c3ccccc3N=C(SCc3ccc(F)cc3)N2C1=O)NCc1ccc(F)cc1 (stereo unspecified),2,.,0,.,.,.,.
CCc1nnc2n1N(C(C)=O)C(c1ccc(C(C)(C)C)cc1)=C(C(C)=O)S2,17,.,0,.,.,.,.
N#C/C(=C\c1ccc(N2CCOCC2)o1)C(=O)Nc1ccc(O)cc1,12,-1,17,-13,-8,.,.
CN(C)CCOCCOc1ccccc1-c1ccccc1,29,-16,1,-21,1,.,.
c1ccc(CN2CCN(c3ncnc4nc[nH]c34)CC2)cc1,-22,68*,81*,8,10,3%,?
COC(=O)Nc1nnc(Cc2ccccc2)s1,7,-9,-1,-7,-1,.,.
CC(=O)c1cc(-c2ccccc2)n(CCC(=O)Nc2cc(C)cc(C)c2)c1C,-2,.,1,.,.,.,.
O=C(c1c(F)cccc1F)N1CCN(CCOc2ccccc2)CC1,-9,22,60*,-9,1,?,18%
CCOC(=O)N1CCN(C/C(Cl)=C/c2ccccc2)CC1,-21,8,49*,2,?,-1%,16%
COc1cccc(CNc2ncnc3ccc(-c4c(C)noc4C)cc23)c1,-1,9,0,.,.,12%,18%
Cn1c(=O)c2[nH]c(N3CCN(c4ccccn4)CC3)nc2n(C)c1=O,4,7,3,.,.,-2%,2%
Cc1cccc(C)c1NC(=S)NCCc1ccc(O)c(O)c1,-20,67*,57*,7,5,-8%,?
CC(C)n1ncc2c(C(=O)N3CCN(Cc4ccc(Br)s4)CC3)cc(C3CC3)nc21,-23,70*,64*,6,?,24%,?
O=C(c1cccnc1)N1CCN(Cc2cccc(F)c2)CC1,6,13,1,-7,2,.,.
Cc1cc(C)cc(NS(=O)(=O)c2ccc(N3CCCCS3(=O)=O)cc2)c1,0,.,-2,.,.,.,.
O=C(Nc1cccc2ccccc12)c1ccc([N+](=O)[O-])o1,-11,1,0,8,2,.,.
Cc1ccc(-n2c(N)cc(=O)nc2SCC(=O)N2CCN(c3ccccc3)CC2)cc1,-30,64*,66*,-22,9,-30%,9%
CCN(CC)S(=O)(=O)c1cccc(S(=O)(=O)N2CCCCC2)c1,-21,-3,36*,7,2,7%,3%
CC(CCc1ccc(O)cc1)N(C)CCc1ccccc1 (stereo unspecified),-25,91*,39*,-16,-1,1%,0%
CCOc1ccc(Nc2nc(N)nc(CN3CCN(c4ccccc4F)CC3)n2)cc1,-18,33*,48*,-3,8,15%,?
CCn1c(CCNS(=O)(=O)c2ccccc2Br)nnc1SC,-3,-22,1,-6,-1,.,.
Cc1cc(NC(=O)C(C)SCC(=O)OC(C)C(=O)Nc2ccccc2C)no1 (stereo unspecified),-13,14,1,-1,-3,.,.
CNCCCCOc1ccccc1-c1ccccc1,-31,-16,1,-37,-2,.,.
SMILES,D2 PAM-1,D2 antag,D2 ag-1,D2 PAM-2,D2 ag-2,D3 arrestin ag,D2 ag-3
COC(=O)c1[nH]c2cc(OC)ccc2c1NC(=O)CCN1CCN(c2cccc(C)c2C)CC1,-8,57*,1,-11,-1,8%,-1%
Cn1c(N2CCN(c3ccccn3)CC2)nc2c1c(=O)n(Cc1ccc(Cl)cc1)c(=O)n2C,-10,49*,47*,-7,5,18%,?
COC(=O)C(N)Cc1ccc(O)c(O)c1 (stereo unspecified),-5,-4,41*,26,8,26%,21%
Cc1ccccc1NC(=O)c1c(C)oc2ccc(O)c(CN3CCCCCC3)c12,18,.,-1,.,.,.,.
O=C(CCN1CCN(c2ccccc2F)CC1)Nc1ccccc1F,-2,86*,55*,-19,8,?,?
CCN(CC)C(=O)c1cccc(NC(=O)CCc2nc3sc4c(c3c(=O)[nH]2)CCCC4)c1,-1,-12,-1,-19,1,-5%,7%
O=C(O)/C=C/C(=O)NCCc1ccccc1,-21,61*,78*,-9,7,-3%,5%
COc1ccc(OC)c(NC(=O)C2CCCN(S(=O)(=O)c3c(C)noc3C)C2)c1 (stereo unspecified),-15,44*,0,-4,0,14%,6%
CCOC(=O)C1=C(CSc2nc(-c3ccncc3)ccc2C#N)OC(N)=C(C#N)C1c1ccc(OC)cc1 (stereo unspecified),0,17,0,18,6,.,.
CC1(C)Cc2c(sc(/N=C/N3CCCCCC3)c2C#N)C(C)(C)N1,4,6,2,-1,-3,.,.
COc1cc(NC(=O)C2=CC(c3ccc(F)cc3)=NS(=O)(=O)N2C)cc(OC)c1OC,-23,.,-2,.,.,.,.
COc1cc(NC(=O)c2nnn(CC(=O)Nc3ccccc3)c2N)cc(OC)c1,2,.,1,.,.,.,.
Cc1nn(-c2ccc(N3CCCC3)nn2)c(C)c1CCC(=O)NCc1ccc(F)cc1,-5,.,0,.,.,.,.
CC(C)(C)OC(=O)N1CCC(c2c(C(=O)NCCN3CCOCC3)cnn2-c2ccc(F)cc2)CC1,-9,.,0,.,.,.,.
O=C(C1CCN(c2nnc(N3CCCC3=O)s2)CC1)N1CCN(Cc2ccc3c(c2)OCO3)CC1,-5,1,57*,4,3,1%,26%
CC(=O)Nc1cccc(NC(=O)C2(c3cccs3)CCOCC2)c1,-5,.,1,.,.,.,.
